Assay outcomes from PubChem BioAssay.
VP16 counter: counter-screen for ROR gamma inhibitors: Gal4-VP16 reporter. hit rate 3.5% among 310,000. Drosophila S2 Gal4-VP16 UAS-luciferase, luminescence, 20 h. Potency, µM (top dose mostly 53.6 µM), most hits filed as inhibitors;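 also: Gal4-VP16 expression switched on by copper sulfate through the metallothionein promoter; nearly all actives have a fitted effect of over 50% in size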
LDHA inh: inhibitors of human lactate dehydrogenase A. activity change, % (values are at about 110 or 230 µM). purified LDHA, NADH/diaphorase-resazurin fluorescence; active compounds read low. hit rate 0.15% among 480,000; in the data active = activity change below about -30%; inconclusive = mostly about -25% to -30%
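LDH5 2 nM; NADH 0.06 mM, pyruvate 0.2 mM; 200 mM Tris pH 7.4, EDTA, Tween-20; 5 min RT. Detection: diaphorase 0.133 mg/mL + resazurin 37 µM, fluorescence ex540/em590 at 0 and 20 min; normalized to enzyme-free and DMSO wells.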
TDP1 cell CPT: growth inhibition of DT40 Tdp1-/-;hTDP1 cells with camptothecin (screen for TDP1 inhibitors) | AID 686979 | hit rate 12% among 420,000 | chicken DT40 Tdp1-/-;hTDP1 cells + 20 nM CPT, ATP luminescence, 48 h | Potency, µM (highest dose often 46.2 µM), usual class: inhibitors; also: nearly all actives have a fitted effect of over 55% in size
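Chicken DT40 Tdp1-/- cells stably complemented with human TDP1 were seeded at 400 cells/well in medium containing 20 nM camptothecin, exposed to pin-transferred compounds, and grown at 37 °C for at least 48 hr. Viability was read as ATP luminescence.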
IL-1B inflam inh: inhibitors of inflammasome signaling (IL-1 beta secretion); THP-1 LPS/ATP IL-1B secretion, AlphaLISA, 16 h; active compounds read low; activity change, % at 57.5 µM; hit rate 4.7% among 360,000; AID 743279; in the data active = activity change below about -50%; inconclusive = mostly about -30% to -49%
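THP-1 cells pretreated 1 hr with compounds (up to 57.5 uM final), then stimulated with LPS (250 ng/mL final) plus ATP (1.25 mM final); secreted IL-1B measured by AlphaLISA after 16 hr, decreased signal indicating inhibition.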
TDP1 cell noCPT: qHTS for Inhibitors of human tyrosyl-DNA phosphodiesterase 1 (TDP1): qHTS in cells in absence of CPT; DT40 Tdp1-/- hTDP1 cells, no CPT, ATP luminescence, 48 h; Potency, µM (doses to about 46.2 µM), actives largely listed as inhibitors; hit rate 15% among 420,000; also: nearly all actives have a fitted effect of over 55% in size
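Seeded 400 DT40-hTDP1 cells/well (vehicle DMSO, no 20 nM CPT); pinned compounds; ≥48 hr at 37 °C; CellTiter-Glo luminescence as viability measure.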
RORgamma inh: ROR gamma (mouse) transcription inhibition; P51450; Drosophila S2 Gal4-RORgamma UAS-luciferase reporter, 20 h; Potency, µM (doses to about 53.6 µM), hits mostly inhibitors; hit rate 5.4% among 310,000; also: nearly all actives have a fitted effect of over 60% in size
Target sequence (P51450 whole entry, looked up, the tested form may be a part): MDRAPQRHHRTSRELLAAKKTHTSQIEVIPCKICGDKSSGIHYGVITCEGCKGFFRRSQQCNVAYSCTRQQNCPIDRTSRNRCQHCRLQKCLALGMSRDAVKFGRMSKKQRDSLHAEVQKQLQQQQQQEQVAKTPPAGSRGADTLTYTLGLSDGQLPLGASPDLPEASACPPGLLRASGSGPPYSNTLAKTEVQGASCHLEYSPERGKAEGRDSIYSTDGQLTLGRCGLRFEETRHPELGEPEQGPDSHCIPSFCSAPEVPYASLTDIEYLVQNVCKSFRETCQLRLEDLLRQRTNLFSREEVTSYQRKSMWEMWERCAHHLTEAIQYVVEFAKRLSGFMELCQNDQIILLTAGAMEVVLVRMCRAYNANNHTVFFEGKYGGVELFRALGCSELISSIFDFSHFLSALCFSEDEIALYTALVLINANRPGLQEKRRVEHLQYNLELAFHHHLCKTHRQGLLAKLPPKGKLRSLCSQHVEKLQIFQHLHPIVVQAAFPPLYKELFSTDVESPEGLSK
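Drosophila Schneider cells stably carrying a metallothionein-driven Gal4 DBD–ROR gamma fusion and a UAS-Photinus luciferase reporter were exposed to compound for 1 hr, then induced with copper sulfate (700 uM final) for 20 hr at ambient temperature before luminescence reading.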
A number is an active result; n = inactive; u = inconclusive; x = not tested or not shown; [ ] = another dose, or the depositor's remark. Compounds with a hit are over-represented: about 18% of the library has one in this group of screens. Unless noted, calls follow the shape of the dose curve; as a rule, active = well fitted curve in the direction sought with a large enough effect; inconclusive = small, poorly fitted or top-dose-only effect, or another doubt; inactive = no such curve, though single readings can be large; an effect the other way counts as inactive or inconclusive.

SMILES	VP16 counter	LDHA inh	TDP1 cell CPT	IL-1B inflam inh	TDP1 cell noCPT	RORgamma inh
CCCc1ccc(OCC)c(-c2csc(N)n2)c1	x	n	x	x	x	x
Cc1cc2ccccc2n1CC(=O)N1CCC(C(N)=O)CC1	x	n	x	x	x	x
CC1/C(=N/O)CC(c2ccccc2)NC1c1ccccc1 (stereo not drawn)	n	n	u	n	u	n
Cc1noc(/C=C/c2ccco2)c1S(=O)(=O)N1CCC(C(=O)Nc2ccc(F)c(Cl)c2)CC1	x	n	5.2µM	x	4.6µM	x
Cc1ccc(SCC(=O)Nc2ccc(N3CCN(C)CC3)c(F)c2)c(C)c1	n[10 µM]	n	20.6µM	n	16.4µM	n
Nc1ncnc2c1ccn2[C@H]1CN(Cc2ccc3c(c2)OCO3)C[C@@H](COC(=O)c2ccccc2)O1	x	n	u	n	u	x
CCN(C(=O)COC(=O)c1ccc(=O)n(Cc2ccccc2)n1)C1CCCCC1	x	n	n	n	n	x
CN1CCN(CC(=O)Nc2ccc(Oc3ccccc3)cc2)CC1	n	n	n	n	u	n
O=C(Nc1cc(Sc2ccccn2)cc([N+](=O)[O-])c1)c1cccc(F)c1	n	n	u	n	u	u
CCOc1ccc(-n2c(C)cc(/C=N\NC(=O)CC(=O)NC3CCCCC3)c2C)cc1	n	n	18.4µM	n	13µM	n
Cc1cccc(N2CCN(C(=O)NCc3ccc(Cl)cc3)CC2)c1	n	n	u	n	20.6µM	n
CCCCNc1cccc2c1S(=O)(=O)N(CCCC)CC(COCc1ccccc1)O2 (stereo not drawn)	x	n	u	n	16.4µM	x
COc1ccccc1NS(=O)(=O)c1cc(NC(=O)CNC(=O)c2ccccc2)ccc1C	n	n	n	n	n	u
CC1(C(=O)Nc2cnc3ccccc3c2)CCN1Cc1ccccc1Cl (stereo not drawn)	x	n	16µM	n	15µM	x
CCOc1ccc(CN2CCN(C(=O)c3cccc4ccccc34)CC2)cc1	n	n	u	-83.1	u	n
COc1ccc(OC)c(C(=O)COC(=O)c2cc(S(N)(=O)=O)ccc2Br)c1	x	n	x	x	x	x
CC(Oc1ccc(Cl)cc1Cl)C(=O)NN=C1CCN(C)CC1 (stereo not drawn)	10µM	n	n	n	n	7.08µM
CSc1ccccc1NC(=O)/C=C/c1ccc(F)cc1	x	n	x	x	x	x
COC(=O)c1cc(NC(=O)CC2Sc3ccccc3NC2=O)cc(C(=O)OC)c1 (stereo not drawn)	x	n	x	x	x	x
COc1ccc(Cl)cc1NC(=O)CSC1=NN2CCCC(=O)N=C2S1	u	n	u	n	11.6µM	u
NC(=O)c1c(C(F)(F)F)cc(-c2ccccc2)nc1NCCO	n	n	n	n	n	n
CC(C)(Oc1ccc(Cl)cc1)C(=O)OCn1nnc2ccccc2c1=O	2.51µM	n	n	n	n	u
O=C(/C=C/Sc1ccccc1)Nc1ccccc1	x	n	x	x	x	x
CC(O)(c1cccnc1)c1nc(-c2ccc(S(C)(=O)=O)cc2)cs1 (stereo not drawn)	x	n	n	n	n	x
CCOC(=O)c1cccc(OCC(O)Cn2c(=O)c3ccccc3n3nc(C)cc23)c1 (stereo not drawn)	x	n	x	x	x	x
SMILES	VP16 counter	LDHA inh	TDP1 cell CPT	IL-1B inflam inh	TDP1 cell noCPT	RORgamma inh
CCc1ccc(NC(=O)CCn2c(-c3ccc(OC)cc3)cc(C(C)=O)c2C)cc1	x	n	16µM	x	16µM	x
O=C(Nc1ccccc1-c1ccccc1)NC1CC2CCCC(C1)N2Cc1ccc(F)cc1 (stereo not drawn)	n	n	21µM	-61	23µM	n
C/C(CC(=O)NC12CC3CC(CC(C3)C1)C2)=N\NC(=O)c1ccc(C)cc1	u	n	n	n	n	u
O=C(c1cccc(F)c1)N1CCN(C(=O)c2cc(-c3ccc(Cl)cc3Cl)on2)CC1	n	n	u	x	18µM	n
COCC(=O)N1CCN(Cc2nc(C(C)C)no2)CC1	x	n	x	x	x	x
CC(C)(C)NC(=O)c1cc(NC(=O)c2cccs2)cc(NC(=O)c2cccs2)c1	u	n	u	n	21µM	n
CCN1C(=O)C2(C(C(=O)c3ccc(C)o3)=C(O)C(=O)N2CCN2CCOCC2)c2ccccc21 (stereo not drawn)	x	n	x	x	x	x
CCCCSc1nc(C)cc(SCC(=O)N/N=C/c2cccc(OC)c2O)n1	1µM	n	1.46µM	n	1.3µM	0.282µM
CC1(c2nc3ccccc3[nH]2)CCCC2=Nc3ccccc3CN21 (stereo not drawn)	x	n	u	n	18µM	x
COc1ccc(C(=O)NCc2nc(-c3cccc(NC(=O)c4ccc(C)s4)c3)oc2C)cc1	x	x	n[9.04 µM]	x	14.6µM	x
CCOC(=O)c1ccc(N2C(=O)c3n[nH]c(-c4ccco4)c3C2c2ccc(OCC)cc2)cc1 (stereo not drawn)	x	n	u	x	16.4µM	x
COc1ccc(CCCNC(=O)C2(C)Cc3c(-c4ccc(NC(C)=O)cc4)ccnc3O2)cc1 (stereo not drawn)	x	n	23µM	u	26µM	x
CN(C)CCCn1c2c3ccccc3ccc2c2oc(=O)c3ccccc3c21	x	n	2.59µM	-100.0	4.61µM	x
CCN(CC(=O)Nc1cccc(Br)c1)Cc1nc2ccccc2c(=O)[nH]1	7.1µM	n	5.2µM	n	4.6µM	4µM
CCOC(=O)c1cc(NC(=O)Nc2ccccc2Cl)c(C)nc1C	n[10 µM]	n	n	n	n	n
CC(C)S(=O)(=O)N1CCN(c2ccnc3cc(Cl)ccc23)CC1	n	n	u	x	u	n
O=C(COc1ccccc1-c1ccccc1)N/N=C/c1ccccn1	u	n	23µM	n	23µM	u
Cc1cc(C)c2c(c1C)OC/C2=N/O	x	n	x	x	x	x
Cc1cc(-n2c(C)cc(C(=O)COc3ccc(F)c(F)c3)c2C)no1	x	n	23.1µM	n	20.6µM	x
COC(=O)c1ccc(CNC(=O)c2ccc(C(C)C)cc2)cc1	x	n	x	x	x	x
Cc1ccc(S(=O)(=O)NCc2ccncc2)c(C)c1C	n	n	1.8µM	n	1.3µM	u
CSCc1cccc(C(=O)N(CC2CCOC2)C2CC2)c1 (stereo not drawn)	x	n	x	x	x	x
Clc1ccc2c(c1)[C@H]1OCC[C@H]1[C@@H](c1ccco1)N2	n	n	n	n	u	n
CC(C)(C)c1ccc(-c2nnc3sc(-c4ccncc4)nn23)cc1	x	n	13µM	n	u	n[0.365 µM]
Cc1c(O)ccc2c(CN3CCCCC3)cc(=O)oc12	x	n	x	x	x	x
SMILES	VP16 counter	LDHA inh	TDP1 cell CPT	IL-1B inflam inh	TDP1 cell noCPT	RORgamma inh
CC(OC(=O)c1n[nH]c2ccccc12)C(=O)Nc1ccccc1[N+](=O)[O-] (stereo not drawn)	x	n	u	n	14.6µM	x
Cc1cccc(N2CCN(C(=O)CCn3c(=O)[nH]c4ccsc4c3=O)CC2C)c1 (stereo not drawn)	n	n	u	n	10µM	n
Cc1ccc(-n2nc(C)c(C3(O)C(=O)N(C(C)C)c4ccccc43)c2N)cc1 (stereo not drawn)	n	n	10.3µM	n	11.6µM	n
COc1ccc(NC(=O)c2cc(-c3cc(F)ccc3OC(C)C)n[nH]2)c(C)c1	x	n	u	n	16.4µM	x
CC(=O)Nc1ccc(Sc2ccccc2C(=O)O)cn1	n	n	n	n	n	n
COCCn1ccc2c(OCC(=O)Nc3ccccc3OC)cccc2c1=O	x	n	18µM	u	21µM	x
COCC(C)n1c(SCc2ccc(OC)c(F)c2)nc2ccccc2c1=O (stereo not drawn)	n	n	5.8µM	n	4.11µM	u
COc1ccccc1CCn1c(=O)c(-c2cc(F)cc(F)c2)nc2cncnc21	n	x	n	x	n	n
